This passage reports growth results from PubChem BioAssay (NCI).

This is part of a sample that, as a whole, favours compounds with a hit. Of some 83,000 tested, about 20% had one in any assay.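 Activity criterion: percent growth below 10, measured after cells in 96-well plates were exposed to a single compound concentration for 48 hours.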 Values without a mark were called inactive. The source made the active and inactive calls.

Some test systems named below: HCT-15 colon; HT29 colon; SNB-75 CNS; SNB-19 CNS; U251 CNS; PC-3 prostate; SK-MEL-5 melanoma; UACC-62 melanoma; LOX IMVI melanoma; SK-MEL-28 melanoma; SK-MEL-2 melanoma; EKVX NSCLC; SN12C renal; UO-31 renal; TK-10 renal; ACHN renal; CAKI-1 renal; A498 renal; CCRF-CEM leukemia; MOLT-4 leukemia.
What all share (assay): NCI-60 one-dose screen, 48 h (100 = growth as untreated, 0 = no growth, -100 = all killed)
Holding throughout (settings): 10 µM unless noted

On to `Cc1cnc(N)s1`, for which the growth in the experiment on HCT-15 colon was 105%; in the experiment on HT29 colon, 100%; in the experiment on SNB-75 CNS, 71.5%; in the experiment on SNB-19 CNS it was 91.4%; with U251 CNS, 95.5%; in the experiment with PC-3 prostate, 88.9%. Also, the growth in the experiment on SK-MEL-5 melanoma was 97.5%; in the experiment on UACC-62 melanoma, 90.7%; in the experiment on LOX IMVI melanoma, 98.6%; in the experiment with SK-MEL-28 melanoma it was 99.1%; in the experiment with SK-MEL-2 melanoma, 102%; in the experiment with EKVX NSCLC, 94.2%. In addition, the growth in the experiment with SN12C renal is 97.2%; in the experiment with UO-31 renal, 81.6%; with TK-10 renal, 114%; in the experiment with ACHN renal, 96.2%; in the experiment with CAKI-1 renal, 96.9%; with A498 renal it was 103%. Besides, the figures for the growth with CCRF-CEM leukemia and in the experiment on MOLT-4 leukemia were 99.4% and 103%, respectively.
On to `COC(=O)c1nc(=S)[nH]c(C(=O)OC)c1C(=O)c1ccccc1`, for which the growth is 103% in the experiment with HCT-15 colon; 109% with HT29 colon; 86.6% in the experiment on SNB-75 CNS; 102% in the experiment with SNB-19 CNS; 105% with U251 CNS; 91.2% with PC-3 prostate. The growth in the experiment on SK-MEL-5 melanoma is 103%; in the experiment on UACC-62 melanoma it was 92.6%; with LOX IMVI melanoma it was 94.2%; in the experiment on SK-MEL-28 melanoma it was 105%; in the experiment with SK-MEL-2 melanoma, 104%; with EKVX NSCLC, 107%. Moreover, the growth in the experiment on SN12C renal is 99.2%; with UO-31 renal, 85.3%; in the experiment on TK-10 renal it was 113%; in the experiment with ACHN renal, 101%; in the experiment with CAKI-1 renal, 87%; in the experiment with A498 renal, 114%. In addition, the growth in the experiment on CCRF-CEM leukemia is 103%; in the experiment with MOLT-4 leukemia, 112%.
For `O=C1C2=C(Nc3cc(Cl)ccc3N2)OC1c1c[nH]c2ccc(COc3ccccc3)cc12` (stereo not given), the growth in the experiment with HCT-15 colon was 82%; in the experiment with HT29 colon, 86.4%; in the experiment on SNB-75 CNS it was -2.61% (active); with SNB-19 CNS it was 30.4%; in the experiment on U251 CNS, 52.2%; in the experiment on PC-3 prostate, 45.7%. For the same molecule, the growth in the experiment with SK-MEL-5 melanoma was 81%; in the experiment with UACC-62 melanoma, 68.7%; in the experiment with LOX IMVI melanoma it was 70.2%; with SK-MEL-28 melanoma, 94%; in the experiment with SK-MEL-2 melanoma it was 86.7%; in the experiment with EKVX NSCLC it was 55%. Further, the growth with SN12C renal was 71.3%; in the experiment with UO-31 renal, 51.2%; in the experiment on TK-10 renal, 71.6%; in the experiment with ACHN renal, 60%; in the experiment on CAKI-1 renal, 52.1%; with A498 renal it was 102%. Besides, the growth in the experiment with CCRF-CEM leukemia is 64.1%; in the experiment on MOLT-4 leukemia, 77.3%.
For the molecule `O=C1c2cccnc2-c2ncccc21`, the growth in the experiment with HCT-15 colon is 111% [100 µM]; in the experiment on HT29 colon, 106% [100 µM]; in the experiment on SNB-75 CNS it was 93.8% [100 µM]; in the experiment with SNB-19 CNS, 102% [100 µM]; in the experiment with U251 CNS it was 100% [100 µM]; in the experiment with PC-3 prostate, 96.4% [100 µM]. Also, the growth in the experiment on SK-MEL-5 melanoma is 103% [100 µM]; in the experiment with UACC-62 melanoma, 102% [100 µM]; in the experiment on LOX IMVI melanoma it was 99.7% [100 µM]; in the experiment with SK-MEL-28 melanoma, 119% [100 µM]; with SK-MEL-2 melanoma, 122% [100 µM]; with EKVX NSCLC, 99.6% [100 µM]. In addition, the growth in the experiment with SN12C renal is 108% [100 µM]; with UO-31 renal, 97.1% [100 µM]; with TK-10 renal it was 97.1% [100 µM]; in the experiment on ACHN renal, 112% [100 µM]; with CAKI-1 renal, 103% [100 µM]; in the experiment with A498 renal it was 103% [100 µM]. The growth with CCRF-CEM leukemia is 106% [100 µM]; with MOLT-4 leukemia, 117% [100 µM].
For `COc1cc(Cl)ccc1C`, the growth in the experiment with HCT-15 colon is 14.3%; in the experiment with HT29 colon, 27.1%; in the experiment with SNB-75 CNS, 110%; with SNB-19 CNS it was 79%; in the experiment with U251 CNS it was 78%; with PC-3 prostate, 74.1%. In addition, the growth is 96.3% in the experiment with SK-MEL-5 melanoma; 66.4% in the experiment on UACC-62 melanoma; 77.1% with LOX IMVI melanoma; 112% in the experiment on SK-MEL-28 melanoma; 30.3% with SK-MEL-2 melanoma; 109% with EKVX NSCLC. Also, the growth is 72.7% in the experiment with SN12C renal; 67.1% in the experiment on UO-31 renal; 90.5% in the experiment with TK-10 renal; -8.72% (active) with ACHN renal; 54.7% in the experiment on CAKI-1 renal; 110% in the experiment on A498 renal. Moreover, the growth in the experiment on CCRF-CEM leukemia is 91.9%; with MOLT-4 leukemia, 81.7%.
Turning to `Clc1ccc2sc(-c3ccccc3)nc2c1`, the growth is 100% with HCT-15 colon; 95.1% in the experiment on HT29 colon; 67.7% in the experiment with SNB-75 CNS; 97.6% with SNB-19 CNS; 105% in the experiment on U251 CNS; 88% with PC-3 prostate. For the same molecule, the growth was 91% in the experiment with SK-MEL-5 melanoma; 86.2% in the experiment on UACC-62 melanoma; 101% in the experiment on LOX IMVI melanoma; 106% in the experiment with SK-MEL-28 melanoma; 77.2% in the experiment with SK-MEL-2 melanoma; 88.1% in the experiment with EKVX NSCLC. The growth in the experiment on SN12C renal was 95.6%; in the experiment with UO-31 renal it was 77.6%; in the experiment with TK-10 renal it was 126%; in the experiment on ACHN renal, 89.6%; in the experiment on CAKI-1 renal it was 90.7%; with A498 renal, 92.5%. Further, the figures for the growth in the experiment on CCRF-CEM leukemia and with MOLT-4 leukemia were 87% and 92.3%, respectively.
